Screening results (PubChem)
RMI FANCM FP – inhibitors of human RMI core complex binding to FANCM MM2 | Fluorescence polarization, RMI core complex with F-MM2 peptide; hits give low values | FP signal (polarization) at 33 µM | actives 0.58% (n = 70,000); in the data active = FP signal below about 40
Numbers without * were called inactive; ! = not confirmed by another sample. This is one part of a sample in which hits are shown more often than they occur.

SMILES | RMI FANCM FP
CCOc1ccc2nc(N(CCN(C)C)C(=O)COc3ccccc3)sc2c1 | 80
O=C(CN1C(=O)CCC1=O)C(=O)Nc1ccc(Br)cc1C(=O)c1ccccc1Cl | 50
CCCCC[C@H]1C(=O)O[C@H](C)[C@H](NC(=O)c2cccc(NC=O)c2O)C(=O)O[C@@H](C)[C@@H]1OC(=O)CC(C)C | 53
CCOc1ccc2nc(NC(=O)c3cccn(Cc4ccccc4C)c3=O)sc2c1 | 54
Cc1[nH]c2ccc(O)cc2c1CCN | 49
Clc1cnc(Oc2ccc(Oc3ncc(Cl)cc3Cl)cc2)c(Cl)c1 | 51
CC12CCC3C(CCC4=CC(=O)CCC43CO)C1CCC2OC(=O)c1ccccc1 (stereo not given) | 54
CC(N)Cc1c[nH]c2ccc(O)cc12 (stereo not given) | 53
N=C1c2ccccc2CN1c1ccc(Br)cc1 | 70
COC(=O)[C@]1(C)CC[C@]2(C)CC[C@]3(C)C4=CCc5c(cc(O)c(O)c5C)[C@]4(C)CC[C@@]3(C)C2C1 (stereo not given in full) | 13*
O=C(COc1ccc(Cl)cc1Cl)N1CCN(Cc2nc(-c3ccco3)cs2)CC1 | 66
NC1=NC(=O)C(c2ccccc2)O1 (stereo not given) | 17*
NC(Cc1cc(O)c(O)cc1O)C(=O)O (stereo not given) | -4*
CO[C@H]1[C@H](O)[C@@H](O[C@H]2CC[C@]3(C=O)C4CC[C@]5(C)[C@@H](C6=CC(=O)OC6)CC[C@]5(O)C4CC[C@@H]3C2)O[C@@H](C)[C@@H]1O (stereo not given in full) | 63
CCN(CC)C(=O)N[C@@H]1C[C@@H]2c3cccc4[nH]cc(c34)C[C@H]2N(C)C1 | 52
Cc1ccc2nc(N3CCNCC3)sc2c1 | 72
O=C(/C=C/c1ccccc1)Nc1ccc(Br)cc1C(=O)c1ccccc1Cl | 55
COc1c(CC=C(C)C)c2c(c3oc(=O)c(-c4ccc(O)cc4)c(O)c13)C=CC(C)(C)O2 | 13*
O=P1(N(CCCl)CCCl)NCCCO1 (stereo not given) | 56
C[C@]12CC[C@H](O)CC1=CC[C@@H]1[C@@H]2CC[C@@]2(C)[C@H]1CC[C@]2(C)O | 55
COc1cc(CCN)ccc1O | 57
N[C@@H](CCl)C(=O)O | 52
CC(=O)CC1CCCCN1 (stereo not given) | 66
C[C@@H]1C(=O)O[C@H]2[C@H]1CC[C@@]1(C)C=CC(=O)[C@@]3(C)O[C@@]213 | 31*!
O=C1c2ccccc2C(=O)c2ccccc21 | 58
COc1cc(C[C@@H](C)N)c(OC)cc1I | 51
C=C[C@H]1CN2CC[C@H]1C[C@@H]2[C@@H](O)c1ccnc2ccccc12 | 72
COc1ccc2c3c([nH]c2c1)C(C)=NCC3 | 35*!
CC[C@@H](CO)NC(=O)[C@@H]1C=C2c3cccc4c3c(cn4C)C[C@H]2N(C)C1 | 37
CC(CO)NC(=O)C1C=C2c3cccc4[nH]cc(c34)C[C@H]2N(C)C1 (stereo not given in full) | 42
